# From PubChem BioAssay (NCI)
# The panel holds about 79,000 compounds, 15% with a hit somewhere; the sample as a whole holds those more often. A number with no mark means an inactive call. Calls of active or inactive are those of the source. Rule as the data show it: active = growth inhibition above about 70%; inactive = the rest.
# Assays:
# [1] = NCI Yeast Anticancer Drug Screen. Data for the rad50 strain (AID 155);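 also: 0% = growth of vehicle-only cultures of the same strain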; conditions: S. cerevisiae rad50 strain growth inhibition; at 50.0 µM; stronger effect = higher value
# How it was run: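 A DNA repair-deficient yeast mutant serves as the test organism; compound-induced growth inhibition is calculated against vehicle-treated cells.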
# [2] = NCI Yeast Anticancer Drug Screen. Data for the mec2-1 strain (AID 157); conditions: S. cerevisiae mec2-1 strain, at 50.0 µM, stronger effect = higher value
# How it was run: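 Yeast mec2-1 mutant treated with compound. Readout: growth inhibition vs vehicle controls.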
# [3] = NCI Yeast Anticancer Drug Screen. Data for the sgs1 mgt1 strain (AID 161);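 also: 0% = growth of cultures given vehicle only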; conditions: S. cerevisiae sgs1 mgt1 strain, at 50.0 µM, stronger effect = higher value
# How it was run: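 Read-out: growth inhibition vs vehicle controls. Cells: mutant yeast strain deficient in DNA damage repair.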
# [4] = NCI Yeast Anticancer Drug Screen. Data for the cln2 rad14 strain (AID 165);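 also: 0% = growth equal to vehicle treated cultures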; conditions: S. cerevisiae cln2 rad14 strain, at 50.0 µM, stronger effect = higher value
# How it was run: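 cln2 rad14 yeast strain; compound exposure; growth inhibition read vs vehicle controls.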
# [5] = NCI Yeast Anticancer Drug Screen. Data for the bub3 strain (AID 167); conditions: S. cerevisiae bub3 mutant strain, at 50.0 µM, stronger effect = higher value
# How it was run: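 Inhibition values come from growth of compound-treated mutant yeast normalised to vehicle-treated controls.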
# [6] = NCI Yeast Anticancer Drug Screen. Data for the mlh1 rad18 strain (AID 175); conditions: S. cerevisiae mlh1 rad18 strain growth inhibition; at 50.0 µM; stronger effect = higher value
# How it was run: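 Yeast w/ defined DNA-repair lesions; compound exposure; growth vs vehicle controls → % inhibition.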
SMILES,growth inhibition [1],growth inhibition [2],growth inhibition [3],growth inhibition [4],growth inhibition [5],growth inhibition [6]
Cc1ccc(N=Nc2c(N)ccc3ccccc23)cc1,90.5% (active),87.2% (active),89.6% (active),84.2% (active),87% (active),86.5% (active)
CS(=O)(=O)OC[C@@H](O)[C@@H](O)COS(C)(=O)=O,-2.15%,7.4%,-1.85%,-57.1%,3.55%,-6.85%
CCCCNc1nc2nc[nH]c2c(=O)[nH]1,-5.45%,-6.3%,-13.2%,-2.25%,-29.1%,-48%
CC(C)=C1C(=O)C[C@@]2(C)C[C@H]3OC3(C)CC/C=C(/C)CCC12 (some centres undefined),14.9%,11.7%,19.8%,12.9%,30.2%,-62.5%
O=C1CCC2CCC1C2 (centres undefined),10.1%,-16.6%,-41.3%,15.8%,-36.7%,-28.3%
C=C(C)C(=O)N1c2ccc(OC)cc2CC1C(=O)OCC (centres undefined),-1.6%,16.6%,7.05%,12.8%,15.8%,4.55%
O=C(Cn1cc(I)c(C(=O)NCC(O)CO)n1)NCC(O)CO (centres undefined),-2.2%,-8.7%,-8.4%,26.9%,-5.9%,-9.25%
COc1ccc(/C=C/C(=O)c2sc(N)nc2C)cc1,26.5%,-5.55%,-0.4%,24.6%,3.95%,13.6%
CC1(C(=O)O)CCCC1C(=O)O (centres undefined),12.5%,6.8%,1.75%,-8.05%,-1.25%,12.1%
Cc1cc(=O)n(Cc2ccco2)c(=S)[nH]1,25.1%,-25.4%,14.6%,0.75%,-0.9%,-9%
COc1ccc(-c2oc3ccccc3c(=O)c2O)cc1OC,2.3%,9.9%,16.2%,-10.8%,21.4%,-11.1%
CC(COC(=O)c1ccc(N)cc1)NC1CCCCC1 (centres undefined),-8.2%,1.1%,19.6%,13.7%,-2.25%,-16.6%
N#Cc1c2c(c(N3CCCCC3)n3c1nc1ccccc13)CCC2,19.4%,13.9%,26.8%,8%,19.9%,19.9%
CC(C)(C)CC(C)(C)NC(=O)CCl,-6.05%,2.15%,2.6%,-4.85%,10.3%,-5.45%
CC1=CCC(C#N)N(C)C1c1ccccc1 (centres undefined),2%,-5.25%,-13.4%,-48.1%,-12.3%,8.85%
CC(C(=O)c1ccccc1)C(=O)c1ccccc1,-2.7%,-13%,-7.9%,-9.95%,-5.8%,-1.65%
O=S1(=O)NNC(=NCc2ccc(Cl)c(Cl)c2)c2ccccc21,11.2%,-11.8%,-6.15%,-1.4%,3.2%,-16.4%
CCOC(=O)C1C(NNC(N)=O)CN(C(=O)OCC)C1C(=O)OCC (centres undefined),-9.2%,-5.8%,-15.9%,0.4%,8.45%,10.4%
COc1ccccc1/C=C1\CCC(CN(C)C)C1=O (centres undefined),82.2% (active),89.5% (active),91.8% (active),55.4%,91.1% (active),92.2% (active)
COc1cccc(NC(=O)C(=O)C(C(C)=O)c2nc3ccc(Cl)cc3[nH]c2=O)c1 (centres undefined),-16.3%,3.7%,-19.2%,15.4%,2.25%,-5.4%

SMILES,growth inhibition [1],growth inhibition [2],growth inhibition [3],growth inhibition [4],growth inhibition [5],growth inhibition [6]
N#CCc1cn(-c2ccccc2)nn1,-7.85%,8.3%,-9.5%,5.45%,0.45%,-25.2%
ClC(Cl)=C(Cl)C1(Cl)CC1COCc1ccccc1 (centres undefined),45.5%,-10.1%,-4.05%,17.9%,-7.85%,-3%
COc1ccc(NC(=O)CC(=O)NN)cc1,-5.4%,-0.05%,3.4%,-1.5%,-9.55%,9.2%
COc1cc(Nc2cnc3ccc(C(F)(F)F)cc3n2)cc(OC)c1OC,-0.3%,4.9%,1.15%,-0.8%,-16.9%,-3.5%
COc1ccc(-c2ccccc2C(=O)O)cc1,-2.65%,-14.8%,5.8%,-12.5%,-7.2%,8.1%
CCCCc1c(C#N)c(=O)n2c(N)c(C#N)cnc2c1SC,18.9%,8.45%,21.2%,1.5%,12.7%,25.8%
O=C(Nc1ccc(Cl)c(Cl)c1)c1ccc(Cl)cc1,2%,11.3%,7.65%,8.2%,19.1%,13%
Cc1cc(Cc2cccc3ccccc23)nc2c1ccc1ccccc12,0.85%,-11.2%,12.2%,11%,-13.9%,17.6%
CCOC1=CC(=O)C(=O)c2ccccc21,-1.05%,-10.2%,-5.8%,-17.7%,-0.55%,10.3%
[Br][Pt+2][Br].[NH-]c1ccc(F)cc1.[NH-]c1ccc(F)cc1,34.9%,9.2%,5.4%,-8.3%,-4.75%,24.9%
CC(C)(OC(=O)Nc1ccccc1)c1ccc([N+](=O)[O-])cc1,-5%,9.1%,13.2%,-25.5%,-22.7%,-4.45%
COC(=O)/C=C1\CCC2C3CC=C4C=C(N5CCCC5)CCC4(C)C3C(=O)CC12C (centres undefined),-7.6%,16.1%,18.6%,-9.6%,-12.4%,-18.2%
NC(=O)N/N=C/c1ccncc1,-7.15%,28.6%,-24.9%,-7.05%,8.6%,7.45%
COc1cc(C=O)cc(OC)c1,-19.3%,-49.3%,-20.4%,12.4%,-51%,-2.25%
C=C1CC(Cn2cc(C)c(=O)[nH]c2=O)(c2ccc(-c3ccccc3)cc2)OC1=O (centres undefined),8.9%,-5.35%,38.6%,37.7%,29.5%,47.1%
COC(=O)C1CCC2C3CCCCC3CCC2C1(C)C(=O)OC (centres undefined),-7.6%,2%,-4.55%,-28.4%,5.7%,2.05%
COc1ccc(OC)c(C(N)=O)c1,-0.1%,13.8%,-1.25%,0.95%,0.85%,-2.5%
CCN1CCCC(C#N)(c2ccccc2)CC1 (centres undefined),14.1%,7.45%,14.5%,8.9%,3.2%,-4.1%
COc1ccc2c(c1C)OC(C)C2=O (centres undefined),9.65%,5.05%,-3.9%,-21.1%,-15.9%,0.7%
